# Results with a measured potency or affinity are listed apart. Results filed as inconclusive are left out. The source made the active and inactive calls.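 How the source made its calls: active means curve fit gives half-maximal inhibition potency at or below twice the top tested dose in every run; inconclusive means runs disagree, flat partial inhibition, or poor curve fit; inactive means inactive in every run, flat, reversed or weak.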
# Biological target: Glycogen synthase kinase-3 beta (Homo sapiens) (UniProt P49841)
# Assay: inhibition of human GSK3B activity – biochemical, microfluidics, dry powder samples, set 2, dose response (AID 623989)
# Chain of Glycogen synthase kinase-3 beta (Homo sapiens) (P49841 whole entry, looked up): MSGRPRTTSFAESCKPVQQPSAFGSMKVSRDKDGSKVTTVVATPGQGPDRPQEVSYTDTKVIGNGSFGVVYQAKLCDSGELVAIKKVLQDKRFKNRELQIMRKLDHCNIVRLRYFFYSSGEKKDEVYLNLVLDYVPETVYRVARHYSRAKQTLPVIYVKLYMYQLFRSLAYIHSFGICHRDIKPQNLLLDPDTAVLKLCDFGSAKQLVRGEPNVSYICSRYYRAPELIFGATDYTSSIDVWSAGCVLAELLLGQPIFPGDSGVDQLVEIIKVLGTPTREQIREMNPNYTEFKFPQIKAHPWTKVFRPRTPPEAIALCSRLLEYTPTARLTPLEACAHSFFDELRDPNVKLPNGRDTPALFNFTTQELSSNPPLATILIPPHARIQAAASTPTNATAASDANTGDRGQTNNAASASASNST
compound,measurement,value
COc1cc(C(=O)N2CCN(c3ccccn3)CC2)cc(OC)c1OC,outcome,inactive
